Compound activity deposited in PubChem by National Center for Advancing Translational Sciences (NCATS).
Compounds with a hit are over-represented: about 1.2% of the library has one in this group of screens.
VDR inhibitor = Inhibitors of the vitamin D receptor (VDR): qHTS | Vitamin D3 receptor (Homo sapiens), P11473 | VDR-SRC2-3 peptide fluorescence polarization, 2 h | Potency, µM, without a hit: max response, negative = inhibition, most hits filed as inhibitors | 400,000 compounds, 0.93% hits
Target sequence (P11473 whole entry, looked up): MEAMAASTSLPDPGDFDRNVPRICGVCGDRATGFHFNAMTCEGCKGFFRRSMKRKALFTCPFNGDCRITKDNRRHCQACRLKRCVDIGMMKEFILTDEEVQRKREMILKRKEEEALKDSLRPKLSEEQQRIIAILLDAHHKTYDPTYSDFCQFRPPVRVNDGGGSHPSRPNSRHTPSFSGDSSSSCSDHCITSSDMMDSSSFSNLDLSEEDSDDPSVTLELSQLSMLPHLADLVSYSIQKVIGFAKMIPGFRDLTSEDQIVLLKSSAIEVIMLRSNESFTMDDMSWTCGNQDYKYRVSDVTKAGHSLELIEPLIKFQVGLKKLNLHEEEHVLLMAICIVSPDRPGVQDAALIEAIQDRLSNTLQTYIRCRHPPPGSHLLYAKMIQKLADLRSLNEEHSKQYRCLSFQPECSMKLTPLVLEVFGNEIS
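VDR–SRC2-3 interaction, FP format. Cmpds 23 nl via pintool, brief spin, 2 h ambient incubation.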
TexasRed fluor = Total Fluorescence Counterscreen for Inhibitors of the Interaction of Thyroid Hormone Receptor and Steroid Receptor Coregulator 2; TRb/SRC2 Texas Red total fluorescence interference; Potency, µM (titrated, usually from 106 µM), without a hit: at the top dose fluorescence change, negative = quenching; 280,000 compounds, 0.29% hits; active means well fitted curve in either direction with a large enough effect; inconclusive means small, poorly fitted or top-dose-only effect
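Flags fluorescent or light-absorbing compounds by total fluorescence, S + 2P, at 555 nm excitation and 632 nm emission. Mixture: 20 nM Texas Red SRC2 peptide, 0.6 uM human TRb LBD, 1 uM T3, 5% DMSO; compound exposure 5 h at ambient temperature.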
KAT2A inh = qHTS Assay for Inhibitors of GCN5L2. GCN5L2 HAT assay, ThioGlo1 CoA-SH fluorescence. Potency, µM (highest dose often 58.9 µM), inactives show at the top dose activity change, negative = inhibition, hits mostly inhibitors. 390,000 compounds, 0.21% hits
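qHTS, 1536-well. 20nM enzyme, pH 7.5 HEPES/EDTA/Tween-20 buffer; 15 min compound preinc., RT. Start: 75uM H3(1-25), 70uM AcCoA, 50uM ThioGlo1. Read Ex340/Em540 at t=0 (autofluorescence flag) and t=20 min.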
RGS12 GoLoco inh = qHTS Assay for Inhibitors of RGS12 GoLoco Motif Activity (Red Fluorophore); Guanine nucleotide-binding protein G(i) subunit alpha-1 (Homo sapiens), P63096; Gai1:RGS12 GoLoco peptide FP, rhodamine, 10 min; Potency, µM (top dose mostly 61.6 µM), for inactives: at the highest dose activity, negative = inhibition, hits mostly inhibitors; 230,000 compounds, 0.44% hits; active means well fitted inhibition curve with a large enough effect, not every such curve was filed as active; inactive means no such curve, though single readings can be large or run the other way; further: nearly all actives have a fitted effect of over 30% in size
TRb-SRC2 inh = qHTS for Inhibitors of the Interaction of Thyroid Hormone Receptor and Steroid Receptor Coregulator 2; Thyroid hormone receptor beta (Homo sapiens), P10828; TRbeta-SRC2 peptide binding, fluorescence polarization; receptor liganded with 1 µM T3; Potency, µM (titrated, usually from 106 µM), without a hit: at the top dose activity change, negative = inhibition, most hits filed as inhibitors; 280,000 compounds, 0.065% hits; AID 1469, 2008;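 further: plate controls were bound peptide for no effect and peptide without receptor for full effect; nearly all actives have a fitted effect of over 50% in size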
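Polarization signal, normalized between peptide-alone and full complex controls, measured compound effects on T3-liganded human TRb LBD (0.6 uM) binding 20 nM Texas Red SRC2 peptide after 5 hr.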
* marks the source's active call; other numbers are inactive results; ? = inconclusive; . = no result given; ! = a repeat was not active; [ ] = remark or other dose. Unless noted, the call rests on the fitted dose curve; in most records, active means well fitted curve in the direction sought with a large enough effect; inconclusive means small, poorly fitted or top-dose-only effect, or another doubt; inactive means no such curve, though single readings can be large; an effect the other way counts as inactive or inconclusive. Unless noted, on the % scale 0 is the no-effect control and ±100 the full control effect; potency means the concentration at half of the fitted maximal effect.

SMILES | VDR inhibitor | TexasRed fluor | KAT2A inh | RGS12 GoLoco inh | TRb-SRC2 inh
COc1ccc(N2CSC3=C(C#N)C(c4cccc(OC)c4OC)CC(=O)N3C2)cc1 (configuration not stated) | 20µM* | 4% | ? | -39% | 6%
CC1Cc2ccccc2N1C(=O)CSC1=NCCS1 (configuration not stated) | 71µM* | -1% | -3% | -6% | -14%
CCOC(=O)C1=C(C)Nc2ccc(C)cc2S1 | ? | -3% | -17% | 3% | -3%
Cc1cc(O)c(C=O)c2c1C(=O)Oc1c(CO)c(O)c3c(c1O2)C(O)OC3=O (configuration not stated) | 18µM* | 11µM*[quencher] | 16µM* | 11µM* | ?
CC(C)[C@@H]1NC(=O)[C@H](CCCCN)NC(=O)[C@@H](Cc2c[nH]c3ccccc23)NC(=O)[C@H](Cc2ccc(O)cc2)NC(=O)[C@@H](NC(=O)[C@H](N)Cc2ccccc2)CSSC[C@@H](C(=O)N[C@@H](Cc2c[nH]c3ccccc23)C(N)=O)NC1=O | 1% | -2% | -13% | . | 3%
C/C(CCC(=O)OC[C@@H]1O[C@H](C#Cc2ccccc2)C=C[C@@H]1Oc1ccc(C)cc1)=N/O[C@@H](C)c1cn([C@H]2COC[C@H]2O)nn1 | . | 1%[11.2 µM] | . | . | -1%[11.2 µM]
Oc1ccc2c(c1)OCC1(O)Cc3cc(O)c(O)cc3C21 (configuration not stated) | 79µM* | ? | -9% | -165% | ?
Cc1cccc2c1N(CCCOc1ccc(C(C)(C)C)cc1)C(=O)C2=O | 40µM* | -5% | -9% | 7% | -8%
Nc1cc(C(=O)O)c(O)c(S(=O)(=O)O)c1 | . | -1% | . | -7% | -5%
COc1cc2c(cc1O)CCC1C2CC[C@]2(C)[C@@H](O)CC[C@@H]12 (some centres not stated) | . | -4% | . | 6% | 4%
Cc1nnc(NN)n(N)c1=O | -8% | -1% | 0% | 8.9µM* | -2%
CCC1CC=CC2C1C(=O)N(Cc1ccccc1)C2c1cc(C)ccc1F (configuration not stated) | ? | 0% | . | . | 2%
CCC1CCc2sc(C(=O)OCC(=O)N(CCOC)c3c(N)n(Cc4ccccc4)c(=O)[nH]c3=O)cc2C1 (configuration not stated) | 0% | . | 0% | . | .
C[C@H](NC(=O)CNC(=O)[C@@H](NC(=O)[C@H](Cc1ccccc1)NC(=O)CNC(=O)CNC(=O)[C@@H](N)Cc1ccccc1)[C@@H](C)O)C(=O)N[C@@H](CCCN=C(N)N)C(=O)N[C@@H](CCCCN)C(=O)N[C@@H](CO)C(=O)N[C@@H](C)C(=O)N[C@@H](CCCN=C(N)N)C(=O)N[C@@H](CCCCN)C(N)=O | -4% | 3% | -8% | . | 0%
NS(=O)(=O)c1ccc(-c2ccc(/C=C3\NC(=S)NC3=O)o2)cc1 | 79µM* | . | -3% | . | .
Cc1nnc(SCC(=O)c2ccc(Cl)cc2)n(N)c1=O | 20µM* | -2% | -6% | 6% | 4%
c1ccc(CNc2ncnc3ccc(-c4cccnc4)cc23)cc1 | 28µM* | . | ? | 8% | .
N#CC(C#N)=c1ccc2c(c1)NC1(CCCCC1)N=2 | ? | 45µM*[fluorescent] | -3% | 156% | ?
Clc1ccc(-n2nnnc2Sc2ncnc3sccc23)cc1 | 79µM* | . | . | . | .
Oc1cc(Nc2ccc(N3CCCCC3)cc2)cc2cccnc12 | . | . | -6% | . | .
O=C1CSC(=S)N1c1ccc(F)cc1 | . | . | 1% | . | .
O=S(=O)(Nc1cccc(Cl)c1)c1ccc2[nH]c3c(c2c1)CCCCCC3 | 6% | 126µM*[quencher] | -15% | . | -15%
Clc1ccccc1/C=C\c1ccnc2ccccc12 | . | . | . | 14%[14.2 µM] | .
COc1ccc(S(=O)(=O)N2CCN(c3ccccc3F)CC2)cc1-c1noc(C)n1 | 5% | -1% | 16µM* | . | -3%
CCCOC(=O)c1cc(-c2ccc(C=O)o2)ccc1Cl | -25% | -2% | -5% | 8% | 0%
SMILES | VDR inhibitor | TexasRed fluor | KAT2A inh | RGS12 GoLoco inh | TRb-SRC2 inh
COc1ccc(N2CCN(CCCNC(=O)Cn3c(-c4cccs4)cc4ccccc43)CC2)cc1 | 9% | 7% | 1% | . | 1%
CCOC(=O)c1nc(S(C)(=O)=O)ncc1N1CCOCC1 | 2% | 2% | -5% | -1% | 6%
CCCCOCC(C)OCC(C)O (configuration not stated) | . | -4%[201 µM] | . | . | 5%[201 µM]
Nc1nc(Sc2ccc(C(F)(F)F)cc2[N+](=O)[O-])n[nH]1 | 14% | -5% | -4% | -4% | 1%
COc1ccc(OC)c(S(=O)(=O)N(C(C)=O)c2ccc3oc(=O)sc3c2)c1 | -15% | 1% | -18% | -3% | -3%
N#CCc1ccccc1[N+](=O)[O-] | . | -2% | . | 0% | 1%
CC[C@H](C)C(=O)O[C@H]1C[C@@H](C)C=C2C=C[C@H](C)[C@H](CC[C@@H]3C[C@@H](O)CC(=O)O3)[C@H]21 | 50µM*! | -1% | 0% | -9% | 0%
CCOC(=O)c1ccc(S(=O)(=O)N2CCN(C)CC2)cc1 | -8% | -2% | 3.5µM* | -1% | 3%
CC(C)N1C/C(=C/c2cccnc2)C(=O)/C(=C/c2cccnc2)C1 | ? | -3% | -5% | -10% | -7%
COc1cc(O)c2c(c1)oc(=O)c1c3cc(O)c(O)cc3oc21 | ? | 35µM*[quencher] | ? | . | ?
CO/N=C(\C(=O)NC1C(=O)N2C(C(=O)OCOC(=O)C(C)(C)C)=C(/C=C\c3scnc3C)CSC12)c1csc(N)n1 (configuration not stated) | 35µM* | 0% | -15% | 4% | -2%
CN(C)CCC(=O)[C@@]1(O)CC[C@H]2[C@H]3CC=C4C[C@@H](O)CC[C@]4(C)[C@H]3CC[C@]21C | . | . | . | 2%[14.2 µM] | .
O=C1c2ccccc2C(=O)N1C[C@]1(C(=O)O)NCCS1(=O)=O | . | . | . | -5%[14.2 µM] | .
CCC(/C=C1\Sc2ccc(OC)cc2N1CC)=C\c1sc2ccc(OC)cc2[n+]1CCCS(=O)(=O)[O-] | ? | 40µM*[fluorescent] | 3% | -188% | ?
CC(=O)N(c1ccc(Cl)cc1)C1SC(=O)N(c2ccccc2)C1=O (configuration not stated) | -3% | . | . | . | .
COc1ccc(-c2nnc3ccc(SC(C)C)nn23)cc1OC | -9% | . | . | . | .
C/C=C1\COC(C(=O)NCc2ccccc2)(C(F)(F)F)C=C1C=C1CCCCC1 (configuration not stated) | 79µM*! | 1% | . | . | 0%
CC(=O)Nc1ccc(-c2nnc(SCC(=O)c3ccc4c(c3)Cc3ccccc3-4)n2C)cc1 | 50µM* | 2% | -4% | 9% | 3%
COc1cc(C(=O)/C=C/c2cccnc2)c([N+](=O)[O-])cc1OC | 50µM* | . | -5% | . | .
CC(=O)C1(C)CC2=C(CCCC2(C)C)CC1C (configuration not stated) | . | -3% | . | 8% | -2%
O=c1[nH]cnc(O)c1C1C=CC=CC=C1 | 40µM* | . | . | . | .
O=c1c2ccccc2c(C=Nc2ccc(S(=O)(=O)N3CCCCC3)cc2)c(O)n1-c1ccc(Cl)cn1 | -9% | 35µM*[quencher] | ? | -11% | -12%[53 µM]
N#Cc1cc(-c2ccccc2)nn1-c1ccccc1 | ? | -2% | ? | 13µM* | -12%
CCc1cc(=O)oc2c3c(cc(OCC(=O)NCCCC(=O)O)c12)OC(C)(C)CC3 | -12% | . | 10µM* | . | .
